Test results as given in the supplement of paper PMC4466140.

B1: unnamed (peptide)
chain: DRIRMFIRFPKFLLE

The binders below were run against AgAbp1 (assay: SPOT peptide array binding signal intensity (averaged, normalized) (arbitrary units (background-subtracted, floor 0; scale differs between SH3 domains)); higher = stronger binding of the SH3 domain to the peptide).
Outline: (§1)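 Detection of bound protein relied on anti-GST antibody, an HRP anti-mouse secondary and luminol, with imaging and quantification in Genespotter. The bound protein was GST-fused SH3 domains from four yeast species, incubated at 10 μg/ml overnight at 4°C in TBS-based blocking buffer on cellulose membranes carrying synthetic 15-mer peptides with cysteines replaced by serines. Binding signal is normalized, background-subtracted spot intensity averaged over replicates, in arbitrary units that differ between domains.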
With B1 the “SPOT peptide array binding signal intensity” value was 9.5.

These binders were tested against AgBbc1 in the same assay as above.
Outline: as §1
In the case of B1, the “SPOT peptide array binding signal intensity” value is reported as 5.

The binders below were run against AgBem1-D1 in the same assay as above.
Outline: as §1
B1 was tested, and the “SPOT peptide array binding signal intensity” value was 153.

What follows are binders tested against AgBzz1-D1 in the same assay as above.
Outline: as §1
B1 was tested, and the “SPOT peptide array binding signal intensity” value was 12.

These binders were tested against AgBzz1-D2 in the same assay as above.
Outline: as §1
B1 was tested, and the “SPOT peptide array binding signal intensity” value was 20.

The binders below were run against AgCyk3 in the same assay as above.
Outline: as §1
In the case of B1, the “SPOT peptide array binding signal intensity” value is reported as 5.5.

What follows are binders tested against AgFus1 in the same assay as above.
Outline: as §1
With B1 the “SPOT peptide array binding signal intensity” value was 524.

These binders were tested against AgHof1 in the same assay as above.
Outline: as §1
With B1 the “SPOT peptide array binding signal intensity” value was 27.5.

These binders were tested against AgHse1 in the same assay as above.
Outline: as §1
B1 was tested, and the “SPOT peptide array binding signal intensity” value was 1880.

These binders were tested against AgLsb1 in the same assay as above.
Outline: as §1
For B1, the “SPOT peptide array binding signal intensity” value was 1.

These binders were tested against AgLsb4 in the same assay as above.
Outline: as §1
For B1, the “SPOT peptide array binding signal intensity” value was 105.

These binders were tested against AgMyo5 in the same assay as above.
Outline: as §1
With B1 the “SPOT peptide array binding signal intensity” value was 0.5.

What follows are binders tested against AgNbp2 in the same assay as above.
Outline: as §1
B1 was tested, and the “SPOT peptide array binding signal intensity” value was 278.

These binders were tested against AgRvs167 in the same assay as above.
Outline: as §1
For B1, the “SPOT peptide array binding signal intensity” value was 4.33.

What follows are binders tested against AgSho1 in the same assay as above.
Outline: as §1
With B1 the “SPOT peptide array binding signal intensity” value was 132.

The binders below were run against AgSla1-D1-D2 in the same assay as above.
Outline: as §1
B1 was tested, and the “SPOT peptide array binding signal intensity” value was 236.

These binders were tested against AgSla1-D3 in the same assay as above.
Outline: as §1
With B1 the “SPOT peptide array binding signal intensity” value was 5.5.

What follows are binders tested against CaAbp1-D1 in the same assay as above.
Outline: as §1
With B1 the “SPOT peptide array binding signal intensity” value was 470.

The binders below were run against CaAbp1-D2 in the same assay as above.
Outline: as §1
B1 was tested, and the “SPOT peptide array binding signal intensity” value was 318.

Each binder was assayed against CaBbc1 in the same assay as above.
Outline: as §1
B1 was tested, and the “SPOT peptide array binding signal intensity” value was 22.2.

These binders were tested against CaBem1-D1 in the same assay as above.
Outline: as §1
B1 was tested, and the “SPOT peptide array binding signal intensity” value was 27.

Each binder was assayed against CaBzz1-D1 in the same assay as above.
Outline: as §1
In the case of B1, the “SPOT peptide array binding signal intensity” value is reported as 4.

These binders were tested against CaBzz1-D2 in the same assay as above.
Outline: as §1
B1 was tested, and the “SPOT peptide array binding signal intensity” value was 6.75.

What follows are binders tested against CaCyk3 in the same assay as above.
Outline: as §1
B1 was tested, and the “SPOT peptide array binding signal intensity” value was 30.5.

Each binder was assayed against CaFus1 in the same assay as above.
Outline: as §1
B1 was tested, and the “SPOT peptide array binding signal intensity” value was 1830.

Each binder was assayed against CaHof1 in the same assay as above.
Outline: as §1
B1 was tested, and the “SPOT peptide array binding signal intensity” value was 0.5.

Each binder was assayed against CaHse1 in the same assay as above.
Outline: as §1
In the case of B1, the “SPOT peptide array binding signal intensity” value is reported as 191.

What follows are binders tested against CaLsb1 in the same assay as above.
Outline: as §1
For B1, the “SPOT peptide array binding signal intensity” value was 0.5.

Each binder was assayed against CaLsb4 in the same assay as above.
Outline: as §1
With B1 the “SPOT peptide array binding signal intensity” value was 108.

Each binder was assayed against CaMyo5 in the same assay as above.
Outline: as §1
B1 was tested, and the “SPOT peptide array binding signal intensity” value was 42.5.

These binders were tested against CaNbp2 in the same assay as above.
Outline: as §1
B1 was tested, and the “SPOT peptide array binding signal intensity” value was 1050.

What follows are binders tested against CaRvs167 in the same assay as above.
Outline: as §1
With B1 the “SPOT peptide array binding signal intensity” value was 238.

Each binder was assayed against CaRvs167-3 in the same assay as above.
Outline: as §1
In the case of B1, the “SPOT peptide array binding signal intensity” value is reported as 413.

Each binder was assayed against CaSho1 in the same assay as above.
Outline: as §1
For B1, the “SPOT peptide array binding signal intensity” value was 1280.

These binders were tested against CaSla1-D1-D2 in the same assay as above.
Outline: as §1
For B1, the “SPOT peptide array binding signal intensity” value was 67.

The binders below were run against CaSla1-D3 in the same assay as above.
Outline: as §1
For B1, the “SPOT peptide array binding signal intensity” value was 182.

These binders were tested against ScAbp1 in the same assay as above.
Outline: as §1
For B1, the “SPOT peptide array binding signal intensity” value was 52.5.

What follows are binders tested against ScBbc1 in the same assay as above.
Outline: as §1
In the case of B1, the “SPOT peptide array binding signal intensity” value is reported as 1.5.

Each binder was assayed against ScBem1-D1 in the same assay as above.
Outline: as §1
With B1 the “SPOT peptide array binding signal intensity” value was 3.

Each binder was assayed against ScBzz1-D1 in the same assay as above.
Outline: as §1
For B1, the “SPOT peptide array binding signal intensity” value was 16.

The binders below were run against ScBzz1-D2 in the same assay as above.
Outline: as §1
With B1 the “SPOT peptide array binding signal intensity” value was 12.5.

These binders were tested against ScCyk3 in the same assay as above.
Outline: as §1
B1 was tested, and the “SPOT peptide array binding signal intensity” value was 62.

What follows are binders tested against ScFus1 in the same assay as above.
Outline: as §1
B1 was tested, and the “SPOT peptide array binding signal intensity” value was 601.

These binders were tested against ScHof1 in the same assay as above.
Outline: as §1
For B1, the “SPOT peptide array binding signal intensity” value was 1.25.

These binders were tested against ScHse1 in the same assay as above.
Outline: as §1
With B1 the “SPOT peptide array binding signal intensity” value was 1400.

What follows are binders tested against ScLsb1 in the same assay as above.
Outline: as §1
B1 was tested, and the “SPOT peptide array binding signal intensity” value was at most 0.

Each binder was assayed against ScLsb2 in the same assay as above.
Outline: as §1
With B1 the “SPOT peptide array binding signal intensity” value was at most 0.

The binders below were run against ScLsb3 in the same assay as above.
Outline: as §1
B1 was tested, and the “SPOT peptide array binding signal intensity” value was 87.

The binders below were run against ScLsb4 in the same assay as above.
Outline: as §1
With B1 the “SPOT peptide array binding signal intensity” value was 19.

These binders were tested against ScMyo3 in the same assay as above.
Outline: as §1
With B1 the “SPOT peptide array binding signal intensity” value was 1.

Each binder was assayed against ScMyo5 in the same assay as above.
Outline: as §1
B1 was tested, and the “SPOT peptide array binding signal intensity” value was 1.

What follows are binders tested against ScNbp2 in the same assay as above.
Outline: as §1
For B1, the “SPOT peptide array binding signal intensity” value was 356.

The binders below were run against ScPex13 in the same assay as above.
Outline: as §1
For B1, the “SPOT peptide array binding signal intensity” value was 14.8.

Each binder was assayed against ScRvs167 in the same assay as above.
Outline: as §1
In the case of B1, the “SPOT peptide array binding signal intensity” value is reported as 22.7.

The binders below were run against ScSho1 in the same assay as above.
Outline: as §1
For B1, the “SPOT peptide array binding signal intensity” value was 870.

Each binder was assayed against ScSla1-D1-D2 in the same assay as above.
Outline: as §1
With B1 the “SPOT peptide array binding signal intensity” value was 48.5.

Each binder was assayed against ScSla1-D3 in the same assay as above.
Outline: as §1
For B1, the “SPOT peptide array binding signal intensity” value was 69.

Each binder was assayed against SpAbp1-D1 in the same assay as above.
Outline: as §1
B1 was tested, and the “SPOT peptide array binding signal intensity” value was 334.

What follows are binders tested against SpBbc1 in the same assay as above.
Outline: as §1
B1 was tested, and the “SPOT peptide array binding signal intensity” value was 2.5.

The binders below were run against SpBzz1-D1 in the same assay as above.
Outline: as §1
B1 was tested, and the “SPOT peptide array binding signal intensity” value was 103.

Each binder was assayed against SpBzz1-D2 in the same assay as above.
Outline: as §1
B1 was tested, and the “SPOT peptide array binding signal intensity” value was 5.5.

These binders were tested against SpCyk3 in the same assay as above.
Outline: as §1
B1 was tested, and the “SPOT peptide array binding signal intensity” value was 16.

The binders below were run against SpHof1 in the same assay as above.
Outline: as §1
For B1, the “SPOT peptide array binding signal intensity” value was 264.

The binders below were run against SpHof1-2 in the same assay as above.
Outline: as §1
With B1 the “SPOT peptide array binding signal intensity” value was 35.8.

These binders were tested against SpHof1-3 in the same assay as above.
Outline: as §1
In the case of B1, the “SPOT peptide array binding signal intensity” value is reported as 1130.

These binders were tested against SpHse1 in the same assay as above.
Outline: as §1
B1 was tested, and the “SPOT peptide array binding signal intensity” value was 1300.

Each binder was assayed against SpLsb1 in the same assay as above.
Outline: as §1
For B1, the “SPOT peptide array binding signal intensity” value was 1.25.

Each binder was assayed against SpLsb4 in the same assay as above.
Outline: as §1
With B1 the “SPOT peptide array binding signal intensity” value was 139.

What follows are binders tested against SpMyo1 in the same assay as above.
Outline: as §1
B1 was tested, and the “SPOT peptide array binding signal intensity” value was 10.8.

The binders below were run against SpNbp2 in the same assay as above.
Outline: as §1
With B1 the “SPOT peptide array binding signal intensity” value was 957.

What follows are binders tested against SpPex13 in the same assay as above.
Outline: as §1
With B1 the “SPOT peptide array binding signal intensity” value was 38.

What follows are binders tested against SpRvs167 in the same assay as above.
Outline: as §1
For B1, the “SPOT peptide array binding signal intensity” value was 40.3.

These binders were tested against SpSla1-D1-D2 in the same assay as above.
Outline: as §1
For B1, the “SPOT peptide array binding signal intensity” value was at most 0.

These binders were tested against SpSla1-D3 in the same assay as above.
Outline: as §1
B1 was tested, and the “SPOT peptide array binding signal intensity” value was 49.
